# Source: paper PMC7862700, “An all-to-all approach to the identification of sequence-specific readers for epigenetic DNA modifications on cytosine”
# How the values were obtained:
# Assay in all cases: DAPPL (digital affinity profiling via proximity ligation, sequencing); 10 mM Tris-HCl pH 7.5, 50 mM NaCl, 1 mM DTT, 4% glycerol, room temperature, 30 min; GST-TFs on glutathione beads, 16-mer random dsDNA library, 0.1% formaldehyde crosslink after washing; high values mean tight binding
# FLI1 = target: T1, FLI1 (Homo sapiens, UniProt Q01543 1-452); details: protein: recombinant; tags: N-terminal GST; dsDNA, one strand shown
# T1 sequence: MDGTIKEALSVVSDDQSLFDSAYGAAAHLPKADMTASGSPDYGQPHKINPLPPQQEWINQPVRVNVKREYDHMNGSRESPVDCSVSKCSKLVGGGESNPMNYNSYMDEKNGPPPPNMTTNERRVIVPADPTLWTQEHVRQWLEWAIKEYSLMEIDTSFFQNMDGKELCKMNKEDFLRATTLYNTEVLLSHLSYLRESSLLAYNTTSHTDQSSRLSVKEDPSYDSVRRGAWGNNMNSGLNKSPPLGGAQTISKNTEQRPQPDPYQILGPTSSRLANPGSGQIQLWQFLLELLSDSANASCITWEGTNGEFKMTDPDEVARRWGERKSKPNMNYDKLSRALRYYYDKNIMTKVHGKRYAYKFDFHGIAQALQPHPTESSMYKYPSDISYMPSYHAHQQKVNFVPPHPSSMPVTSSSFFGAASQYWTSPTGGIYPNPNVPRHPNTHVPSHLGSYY
# Outline: (§1)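 Pools were built from human transcription factors expressed in yeast as GST fusions, captured on glutathione beads and DNA-barcoded, along with a tag-only sample. Incubation with 200 nmole of a 16-mer random double-stranded DNA library lasted 30 min at room temperature in Tris/NaCl/DTT/glycerol buffer, and was followed by washing, 0.1% formaldehyde crosslinking, proximity ligation, PCR amplification and Illumina NextSeq500 sequencing. Binding signal is the quotient of each hexamer's read frequency for a factor and its frequency for the tag-only sample.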
# ELK1 = target: T2, ELK1 (Homo sapiens, UniProt P19419 1-428); details: protein: recombinant; tags: N-terminal GST; dsDNA, one strand shown
# T2 sequence: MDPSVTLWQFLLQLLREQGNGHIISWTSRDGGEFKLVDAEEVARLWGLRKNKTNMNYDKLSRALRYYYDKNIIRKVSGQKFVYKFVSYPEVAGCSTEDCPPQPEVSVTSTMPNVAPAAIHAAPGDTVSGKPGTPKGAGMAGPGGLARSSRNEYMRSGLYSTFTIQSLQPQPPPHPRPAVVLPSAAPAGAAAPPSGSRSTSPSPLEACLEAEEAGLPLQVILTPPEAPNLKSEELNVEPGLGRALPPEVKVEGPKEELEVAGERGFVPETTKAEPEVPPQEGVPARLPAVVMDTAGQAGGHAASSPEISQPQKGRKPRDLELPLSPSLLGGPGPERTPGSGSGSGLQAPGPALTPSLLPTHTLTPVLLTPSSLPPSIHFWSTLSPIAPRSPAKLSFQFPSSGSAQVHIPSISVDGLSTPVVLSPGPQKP
# Outline: as §1
# GABPA = target: T3, GABPA (Homo sapiens, UniProt Q06546 1-454); details: protein: recombinant; tags: N-terminal GST; dsDNA, one strand shown
# T3 sequence: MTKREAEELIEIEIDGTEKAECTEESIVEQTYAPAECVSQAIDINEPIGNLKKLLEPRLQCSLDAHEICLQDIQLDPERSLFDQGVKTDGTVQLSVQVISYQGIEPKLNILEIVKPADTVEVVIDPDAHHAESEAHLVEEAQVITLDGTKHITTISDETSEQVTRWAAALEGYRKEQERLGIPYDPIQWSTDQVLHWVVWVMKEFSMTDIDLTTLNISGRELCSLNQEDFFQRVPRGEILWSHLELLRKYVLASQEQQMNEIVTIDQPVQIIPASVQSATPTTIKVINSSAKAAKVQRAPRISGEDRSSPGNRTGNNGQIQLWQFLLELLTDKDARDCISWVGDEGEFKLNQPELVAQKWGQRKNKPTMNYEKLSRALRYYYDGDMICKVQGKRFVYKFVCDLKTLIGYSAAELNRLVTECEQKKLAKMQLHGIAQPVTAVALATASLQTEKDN
# Outline: as §1
# ERG = target: T4, ERG (Homo sapiens, UniProt P11308 1-479); details: protein: recombinant; tags: N-terminal GST; dsDNA, one strand shown
# T4 sequence: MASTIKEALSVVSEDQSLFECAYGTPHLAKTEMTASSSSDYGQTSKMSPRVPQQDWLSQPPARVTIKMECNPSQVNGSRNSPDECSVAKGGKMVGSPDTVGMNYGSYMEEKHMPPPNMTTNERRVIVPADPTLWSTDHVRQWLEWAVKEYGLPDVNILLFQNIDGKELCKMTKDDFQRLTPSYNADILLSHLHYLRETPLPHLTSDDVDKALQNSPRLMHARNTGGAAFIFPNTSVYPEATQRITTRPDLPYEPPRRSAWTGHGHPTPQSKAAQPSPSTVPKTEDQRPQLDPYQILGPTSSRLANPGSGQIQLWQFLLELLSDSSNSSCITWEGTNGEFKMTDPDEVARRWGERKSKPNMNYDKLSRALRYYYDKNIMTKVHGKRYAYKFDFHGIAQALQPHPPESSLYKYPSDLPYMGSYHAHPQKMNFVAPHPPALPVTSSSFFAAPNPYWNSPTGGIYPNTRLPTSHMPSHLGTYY
# Outline: as §1
# ELF1 = ELF1 (Homo sapiens, UniProt P32519 1-619); details: protein: recombinant; tags: N-terminal GST; dsDNA, one strand shown
# Outline: as §1
# EHF = target: T5, EHF (Homo sapiens, UniProt Q9NZC4 1-300); details: protein: recombinant; tags: N-terminal GST; dsDNA, one strand shown
# T5 sequence: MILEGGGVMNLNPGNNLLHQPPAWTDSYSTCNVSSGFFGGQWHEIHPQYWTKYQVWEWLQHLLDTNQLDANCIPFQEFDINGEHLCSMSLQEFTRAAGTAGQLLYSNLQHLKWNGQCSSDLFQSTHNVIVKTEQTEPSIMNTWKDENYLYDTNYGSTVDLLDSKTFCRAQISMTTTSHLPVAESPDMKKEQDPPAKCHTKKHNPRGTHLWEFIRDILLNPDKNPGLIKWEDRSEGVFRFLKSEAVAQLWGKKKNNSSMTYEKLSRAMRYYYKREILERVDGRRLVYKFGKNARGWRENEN
# Outline: as §1
# SPI1 = SPI1 (Homo sapiens, UniProt P17947 1-270); details: protein: recombinant; tags: N-terminal GST; dsDNA, one strand shown
# Outline: as §1
# SPIB = SPIB (Homo sapiens, UniProt Q01892 1-262); details: protein: recombinant; tags: N-terminal GST; dsDNA, one strand shown
# Outline: as §1
# ELK3 = target: T6, ELK3 (Homo sapiens, UniProt P41970 1-407); details: protein: recombinant; tags: N-terminal GST; dsDNA, one strand shown
# T6 sequence: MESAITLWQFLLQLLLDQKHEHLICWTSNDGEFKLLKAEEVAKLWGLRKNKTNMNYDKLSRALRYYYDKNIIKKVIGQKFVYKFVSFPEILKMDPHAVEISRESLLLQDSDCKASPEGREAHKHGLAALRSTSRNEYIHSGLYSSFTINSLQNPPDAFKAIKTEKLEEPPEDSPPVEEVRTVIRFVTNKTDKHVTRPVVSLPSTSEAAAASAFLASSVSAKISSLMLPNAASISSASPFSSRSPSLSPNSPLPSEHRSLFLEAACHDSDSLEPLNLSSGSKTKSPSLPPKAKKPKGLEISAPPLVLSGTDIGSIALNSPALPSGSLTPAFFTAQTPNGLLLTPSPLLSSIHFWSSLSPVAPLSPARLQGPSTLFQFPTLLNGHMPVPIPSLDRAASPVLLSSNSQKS
# Outline: as §1
# FEV = target: T7, FEV (Homo sapiens, UniProt Q99581 1-238); details: protein: recombinant; tags: N-terminal GST; dsDNA, one strand shown
# T7 sequence: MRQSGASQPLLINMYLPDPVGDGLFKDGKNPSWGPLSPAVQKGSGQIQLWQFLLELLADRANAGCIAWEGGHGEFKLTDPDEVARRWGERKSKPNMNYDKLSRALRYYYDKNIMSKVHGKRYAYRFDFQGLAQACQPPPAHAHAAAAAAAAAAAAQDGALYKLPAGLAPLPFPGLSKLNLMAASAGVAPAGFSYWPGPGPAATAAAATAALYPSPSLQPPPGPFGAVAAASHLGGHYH
# Outline: as §1
# ETV5 = ETV5 (Homo sapiens, UniProt P41161 1-510); details: protein: recombinant; tags: N-terminal GST; dsDNA, one strand shown
# Outline: as §1
# HSF1 = HSF1 (Homo sapiens, UniProt Q00613 1-529); details: protein: recombinant; tags: N-terminal GST; chain copies: 3; dsDNA, one strand shown
# Outline: as §1
# SPIC = target: T8, SPIC (Homo sapiens, UniProt Q8N5J4 1-248); details: protein: recombinant; tags: N-terminal GST; dsDNA, one strand shown
# T8 sequence: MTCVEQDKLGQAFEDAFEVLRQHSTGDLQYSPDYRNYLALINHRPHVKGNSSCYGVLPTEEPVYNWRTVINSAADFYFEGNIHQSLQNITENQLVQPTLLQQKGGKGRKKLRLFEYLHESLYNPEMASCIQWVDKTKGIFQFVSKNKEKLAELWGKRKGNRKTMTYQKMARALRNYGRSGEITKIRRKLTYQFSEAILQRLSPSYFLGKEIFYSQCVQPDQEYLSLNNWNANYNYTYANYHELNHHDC
# Outline: as §1
# ELF4 = ELF4 (Homo sapiens, UniProt Q99607 1-663); details: protein: recombinant; tags: N-terminal GST; dsDNA, one strand shown
# Outline: as §1
# ELK4 = target: T9, ELK4 (Homo sapiens, UniProt P28324-2 1-405); details: protein: recombinant; tags: N-terminal GST; dsDNA, one strand shown
# T9 sequence: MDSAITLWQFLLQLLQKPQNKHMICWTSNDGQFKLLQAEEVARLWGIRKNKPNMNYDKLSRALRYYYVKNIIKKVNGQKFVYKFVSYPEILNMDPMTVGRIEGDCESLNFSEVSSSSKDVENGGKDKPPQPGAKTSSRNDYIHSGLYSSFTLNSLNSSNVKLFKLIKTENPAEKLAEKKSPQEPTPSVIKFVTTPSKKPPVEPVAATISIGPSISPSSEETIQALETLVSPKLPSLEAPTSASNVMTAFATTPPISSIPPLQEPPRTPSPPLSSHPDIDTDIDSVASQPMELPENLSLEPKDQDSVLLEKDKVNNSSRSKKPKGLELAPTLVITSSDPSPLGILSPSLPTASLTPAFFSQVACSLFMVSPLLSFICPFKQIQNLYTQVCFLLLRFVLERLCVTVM
# Outline: as §1
# ETV2 = target: T10, ETV2 (Homo sapiens, UniProt O00321 1-342); details: protein: recombinant; tags: N-terminal GST; dsDNA, one strand shown
# T10 sequence: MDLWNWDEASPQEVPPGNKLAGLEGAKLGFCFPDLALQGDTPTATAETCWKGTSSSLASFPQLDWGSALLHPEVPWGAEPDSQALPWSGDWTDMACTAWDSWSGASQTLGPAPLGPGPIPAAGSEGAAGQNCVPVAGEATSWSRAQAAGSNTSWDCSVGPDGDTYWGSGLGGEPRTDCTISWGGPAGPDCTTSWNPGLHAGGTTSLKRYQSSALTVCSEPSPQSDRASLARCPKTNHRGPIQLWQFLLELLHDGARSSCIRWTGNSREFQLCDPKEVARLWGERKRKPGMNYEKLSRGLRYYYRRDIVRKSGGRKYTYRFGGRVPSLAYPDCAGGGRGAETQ
# Outline: as §1
# ELF3 = target: T11, ELF3 (Homo sapiens, UniProt P78545 1-371); details: protein: recombinant; tags: N-terminal GST; dsDNA, one strand shown
# T11 sequence: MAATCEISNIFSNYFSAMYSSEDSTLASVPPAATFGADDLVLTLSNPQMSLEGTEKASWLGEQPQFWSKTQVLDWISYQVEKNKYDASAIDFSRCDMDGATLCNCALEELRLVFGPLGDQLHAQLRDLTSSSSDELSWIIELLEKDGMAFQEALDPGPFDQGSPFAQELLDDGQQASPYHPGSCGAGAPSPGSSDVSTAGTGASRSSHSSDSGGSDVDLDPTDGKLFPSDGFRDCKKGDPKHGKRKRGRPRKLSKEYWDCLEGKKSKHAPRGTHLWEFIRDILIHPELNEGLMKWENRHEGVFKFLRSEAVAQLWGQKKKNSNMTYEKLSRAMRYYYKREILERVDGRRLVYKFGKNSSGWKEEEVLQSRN
# Outline: as §1
# CRX = CRX (Homo sapiens, UniProt O43186 1-299); details: protein: recombinant; tags: N-terminal GST; dsDNA, one strand shown
# Outline: as §1
# ETV1 = ETV1 (Homo sapiens, UniProt P50549 1-477); details: protein: recombinant; tags: N-terminal GST; dsDNA, one strand shown
# Outline: as §1
# Chain of CRX (O43186 whole entry): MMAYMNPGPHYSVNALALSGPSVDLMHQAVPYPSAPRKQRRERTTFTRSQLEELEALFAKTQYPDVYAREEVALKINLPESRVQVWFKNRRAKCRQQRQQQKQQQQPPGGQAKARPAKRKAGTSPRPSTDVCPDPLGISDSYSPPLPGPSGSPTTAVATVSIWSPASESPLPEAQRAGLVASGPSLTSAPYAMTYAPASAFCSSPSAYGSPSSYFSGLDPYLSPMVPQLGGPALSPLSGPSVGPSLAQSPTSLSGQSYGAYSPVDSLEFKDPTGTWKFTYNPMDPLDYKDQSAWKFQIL
# Chain of HSF1 (Q00613 whole entry): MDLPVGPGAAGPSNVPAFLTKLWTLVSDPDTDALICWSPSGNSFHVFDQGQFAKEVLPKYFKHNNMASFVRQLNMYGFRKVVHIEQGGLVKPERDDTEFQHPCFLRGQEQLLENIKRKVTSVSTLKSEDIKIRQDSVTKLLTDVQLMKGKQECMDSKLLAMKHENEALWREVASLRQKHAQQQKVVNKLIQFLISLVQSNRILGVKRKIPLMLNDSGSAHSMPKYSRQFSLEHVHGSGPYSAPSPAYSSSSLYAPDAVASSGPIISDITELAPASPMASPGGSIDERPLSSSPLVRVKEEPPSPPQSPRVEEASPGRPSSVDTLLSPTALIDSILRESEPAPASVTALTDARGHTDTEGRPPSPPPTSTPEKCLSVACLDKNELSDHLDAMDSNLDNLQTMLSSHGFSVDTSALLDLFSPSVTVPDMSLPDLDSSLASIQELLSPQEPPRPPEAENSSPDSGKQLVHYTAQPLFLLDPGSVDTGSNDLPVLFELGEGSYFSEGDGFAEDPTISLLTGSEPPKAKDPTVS
# Chain of SPIB (Q01892 whole entry): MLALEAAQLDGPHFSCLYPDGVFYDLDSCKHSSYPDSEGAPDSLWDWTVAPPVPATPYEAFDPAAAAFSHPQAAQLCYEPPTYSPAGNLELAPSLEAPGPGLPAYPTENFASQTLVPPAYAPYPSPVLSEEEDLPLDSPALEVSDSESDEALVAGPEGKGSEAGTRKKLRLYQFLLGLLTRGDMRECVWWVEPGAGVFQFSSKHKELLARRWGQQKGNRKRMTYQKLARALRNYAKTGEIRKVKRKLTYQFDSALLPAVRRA
# Chain of ETV5 (P41161 whole entry): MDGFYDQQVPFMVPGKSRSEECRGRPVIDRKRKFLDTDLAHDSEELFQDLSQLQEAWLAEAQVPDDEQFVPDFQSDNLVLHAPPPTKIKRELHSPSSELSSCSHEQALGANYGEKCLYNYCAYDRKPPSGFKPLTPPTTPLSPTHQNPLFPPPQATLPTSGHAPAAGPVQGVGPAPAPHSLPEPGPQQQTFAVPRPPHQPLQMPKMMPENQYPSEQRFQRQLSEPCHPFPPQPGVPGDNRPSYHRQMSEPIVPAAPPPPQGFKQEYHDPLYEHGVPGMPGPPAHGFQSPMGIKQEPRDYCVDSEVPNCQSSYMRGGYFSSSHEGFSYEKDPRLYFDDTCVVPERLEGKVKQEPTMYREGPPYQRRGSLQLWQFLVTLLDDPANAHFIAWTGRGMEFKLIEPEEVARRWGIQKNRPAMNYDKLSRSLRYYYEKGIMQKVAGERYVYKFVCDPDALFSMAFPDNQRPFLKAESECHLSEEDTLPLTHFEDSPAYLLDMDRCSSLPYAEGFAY
# Chain of ELF1 (P32519 whole entry): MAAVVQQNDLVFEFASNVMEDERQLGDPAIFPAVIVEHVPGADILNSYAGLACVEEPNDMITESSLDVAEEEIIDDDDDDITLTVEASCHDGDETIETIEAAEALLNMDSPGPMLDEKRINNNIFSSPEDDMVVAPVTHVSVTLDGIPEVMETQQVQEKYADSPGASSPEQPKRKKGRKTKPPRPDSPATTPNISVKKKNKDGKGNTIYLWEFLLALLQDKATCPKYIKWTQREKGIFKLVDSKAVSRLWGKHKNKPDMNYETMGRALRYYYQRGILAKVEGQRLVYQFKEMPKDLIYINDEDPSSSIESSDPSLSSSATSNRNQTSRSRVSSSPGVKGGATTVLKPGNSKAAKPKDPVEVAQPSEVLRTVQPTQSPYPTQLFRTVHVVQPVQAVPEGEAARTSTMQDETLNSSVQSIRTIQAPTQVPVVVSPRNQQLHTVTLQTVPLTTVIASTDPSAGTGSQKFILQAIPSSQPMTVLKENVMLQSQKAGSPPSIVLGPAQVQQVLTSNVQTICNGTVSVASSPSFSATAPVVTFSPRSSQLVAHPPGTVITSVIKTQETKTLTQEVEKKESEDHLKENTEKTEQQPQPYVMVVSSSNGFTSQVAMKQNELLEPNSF
# Chain of ETV1 (P50549 whole entry): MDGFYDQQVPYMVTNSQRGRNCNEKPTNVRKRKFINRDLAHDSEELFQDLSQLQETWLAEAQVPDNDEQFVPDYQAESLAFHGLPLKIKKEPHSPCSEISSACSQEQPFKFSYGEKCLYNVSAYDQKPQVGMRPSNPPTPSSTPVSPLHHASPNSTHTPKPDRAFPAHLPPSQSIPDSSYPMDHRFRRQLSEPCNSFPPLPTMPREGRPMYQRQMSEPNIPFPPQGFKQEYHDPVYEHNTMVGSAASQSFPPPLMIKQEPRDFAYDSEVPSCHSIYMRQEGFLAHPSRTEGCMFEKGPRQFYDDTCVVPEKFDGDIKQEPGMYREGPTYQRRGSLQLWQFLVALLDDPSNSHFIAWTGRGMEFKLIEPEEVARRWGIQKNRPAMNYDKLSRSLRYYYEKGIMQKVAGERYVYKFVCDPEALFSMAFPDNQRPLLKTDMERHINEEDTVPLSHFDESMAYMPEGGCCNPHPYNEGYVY
# Chain of ELF4 (Q99607 whole entry): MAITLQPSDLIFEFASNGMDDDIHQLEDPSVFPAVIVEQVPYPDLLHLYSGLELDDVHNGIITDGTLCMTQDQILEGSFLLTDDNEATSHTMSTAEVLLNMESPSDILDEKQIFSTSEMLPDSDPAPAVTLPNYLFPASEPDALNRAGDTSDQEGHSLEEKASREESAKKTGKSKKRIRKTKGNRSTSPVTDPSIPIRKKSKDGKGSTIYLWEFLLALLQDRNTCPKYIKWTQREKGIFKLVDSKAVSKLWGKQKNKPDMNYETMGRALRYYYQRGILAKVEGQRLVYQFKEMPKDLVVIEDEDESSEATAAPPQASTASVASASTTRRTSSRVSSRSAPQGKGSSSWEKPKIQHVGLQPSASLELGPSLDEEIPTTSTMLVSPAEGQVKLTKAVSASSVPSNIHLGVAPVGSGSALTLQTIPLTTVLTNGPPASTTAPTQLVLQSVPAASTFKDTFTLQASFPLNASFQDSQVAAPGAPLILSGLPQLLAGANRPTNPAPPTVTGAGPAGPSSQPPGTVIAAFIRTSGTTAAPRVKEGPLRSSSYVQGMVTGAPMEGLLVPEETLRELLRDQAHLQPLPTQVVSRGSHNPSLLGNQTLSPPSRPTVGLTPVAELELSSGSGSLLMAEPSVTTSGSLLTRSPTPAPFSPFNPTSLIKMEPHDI
sequence,measurement,setting,value
CTTGAT,binding signal,FLI1,"1.52 fold enrichment (6-mer frequency, TF over GST control)"
same,binding signal,ELK1,"1.53 fold enrichment (6-mer frequency, TF over GST control)"
same,binding signal,GABPA,"1.52 fold enrichment (6-mer frequency, TF over GST control)"
same,binding signal,ERG,"1.34 fold enrichment (6-mer frequency, TF over GST control)"
same,binding signal,ELF1,"1.42 fold enrichment (6-mer frequency, TF over GST control)"
same,binding signal,EHF,"1.51 fold enrichment (6-mer frequency, TF over GST control)"
same,binding signal,SPI1,"1.27 fold enrichment (6-mer frequency, TF over GST control)"
same,binding signal,SPIB,"1.41 fold enrichment (6-mer frequency, TF over GST control)"
same,binding signal,ELK3,"1.34 fold enrichment (6-mer frequency, TF over GST control)"
same,binding signal,FEV,"1.38 fold enrichment (6-mer frequency, TF over GST control)"
same,binding signal,ETV5,"1.43 fold enrichment (6-mer frequency, TF over GST control)"
same,binding signal,HSF1,"1.44 fold enrichment (6-mer frequency, TF over GST control)"
same,binding signal,SPIC,"1.41 fold enrichment (6-mer frequency, TF over GST control)"
same,binding signal,ELF4,"1.43 fold enrichment (6-mer frequency, TF over GST control)"
same,binding signal,ELK4,"1.43 fold enrichment (6-mer frequency, TF over GST control)"
same,binding signal,ETV2,"1.43 fold enrichment (6-mer frequency, TF over GST control)"
same,binding signal,ELF3,"1.38 fold enrichment (6-mer frequency, TF over GST control)"
same,binding signal,CRX,"1.57 fold enrichment (6-mer frequency, TF over GST control)"
same,binding signal,ETV1,"1.29 fold enrichment (6-mer frequency, TF over GST control)"
